Results: PubChem BioAssay (NCI)
Compounds without any hit were thinned out: in the full panel of roughly 79,000, 15% have a hit. Values without a mark were called inactive. Activity calls are given as the source filed them. Rule as the data show it: active = growth inhibition above about 70%; inactive = the rest. Where a SMILES comes first, the peptide text is derived from it. [ ]: non-standard residue; d: D form. Nva = CCC[CH](N)C(=O)O

Test: NCI Yeast Anticancer Drug Screen. Data for the bub3 strain (AID 167)
Conditions: S. cerevisiae bub3 mutant strain, at 50.0 µM, stronger effect = higher value
Outline: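 Inhibition values come from growth of compound-treated mutant yeast normalised to vehicle-treated controls.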

Structure (SMILES)	growth inhibition
O=[N+]([O-])c1ccc(-c2ccc(-c3csc(Nc4ccccc4)n3)o2)cc1	93% (active)
C1=C(C2=C[P+](c3ccccc3)(c3ccccc3)C=C(c3ccccc3)O2)OC(c2ccccc2)=C[P+]1(c1ccccc1)c1ccccc1	6.8%
Cc1ccc(C2C(O)=C(c3ccccc3)Sc3ccc(C)cc32)cc1 (stereo not given)	13.4%
CCc1n[nH]c(CC)c1CCCCCCOc1ccc(OC)cc1Cl	89.2% (active)
C=C1CC[C@H]2C(C)=CC[C@@H]3[C@H](OC(=O)[C@H]3CN3CCN(c4ccc(C)c([N+](=O)[O-])c4)CC3)[C@@H]12	69.8%
C(CCCCCN1CCCCC1)CCCCN1CCCCC1	-27.2%
CN(Cc1cnc2nc(N)nc(N)c2n1)c1ccc(C(=O)NC(CCC(=O)O)C(=O)O)cc1C(F)(F)F (stereo not given)	75.5% (active)
CC(C(=O)O)C(N)C(=O)O (stereo not given)	99.6% (active)
CCCCCCCCCCN(CCCCCCCCCC)C1CC(OC2CC(O)(C(O)CO)Cc3c(O)c4c(c(O)c32)C(=O)c2c(OC)cccc2C4=O)OC(C)C1O (stereo not given)	90.8% (active)
COc1ccc(OCC(O)CN2CCN(c3cccc(Cl)c3)CC2)cc1 (stereo not given)	42.6%
O=C(O)c1ccccc1C(=O)c1ccc2c(c1)Cc1ccccc1-2	42.8%
Cc1cc(C2c3ccccc3-c3ccccc32)cc(C)c1O	97.2% (active)
CC(C)(C)c1cc(Cl)c(O)c(Cc2cc(C(C)(C)C)cc(Cl)c2O)c1	62.5%
COc1cccc(/C=C/C(C)=O)c1OC	5.2%
Cc1nc2c(cnn2C)cc1CCc1ccccc1	76.1% (active)
O=C1C(C(O)(C(F)(F)Cl)C(F)(F)Cl)CCCC1C(O)(C(F)(F)Cl)C(F)(F)Cl (stereo not given)	99.7% (active)
C=CCNCCC1CCCCCC1	97.7% (active)
CCCC(N)C(=O)NC(C(=O)O)C(C)C (stereo not given) (H-[Nva]-Val-OH; configuration not given here)	62%
Cc1cc(N)c2cc(NC(=O)Nc3ccc4nc(C)cc(N)c4c3)ccc2n1	98.7% (active)
COc1ccc(N=Cc2ccccc2O)cc1	-5.25%

Structure (SMILES)	growth inhibition
Cc1cc(Br)c2ccccc2c1N	75% (active)
c1ccc(-c2cc(Nc3ccc4c(c3)OCO4)c3cc(C4CCCCC4)ccc3n2)cc1	41.2%
CCCCCCCCc1cc[n+](C2=C([O-])c3ccccc3C(=O)C2=O)cc1	98.8% (active)
CCCCCCCCCCCc1nnc(N)o1	95.1% (active)
O=C1OC(OCC#CCOC2OC(=O)C(Cl)=C2Cl)C(Cl)=C1Cl (stereo not given)	98.3% (active)
O=S(=O)(O)CC[S][Sn]([S]CCS(=O)(=O)O)([c]1ccccc1)[c]1ccccc1 (tested in a mixture with another compound)	86.2% (active)
CC(C)NC(=O)OCCS(=O)c1c(Cl)c(Cl)nn1C (stereo not given)	97% (active)
CN1N=C2c3ccccc3CC[C@H]2C1c1cccc(O)c1 (stereo not given in full)	67.2%
O=C1CSC(=S)N1/N=C/c1ccc(Cl)c([N+](=O)[O-])c1	57.9%
O=C(O)CCCCCCCCC(=O)CCl	99.5% (active)
O=C(NC1CCN(Cc2ccccc2)CC1)c1ccccc1I	74% (active)
Cc1ccc(Nc2nc3c(s2)C(=O)c2ccccc2C3=O)cc1	98.7% (active)
O=C(/C=C/c1ccccc1)c1cc2c(cc1O)OCO2	18.8%
O=[N+]([O-])c1ccc(Sc2ccc([N+](=O)[O-])o2)o1	99.5% (active)
CCCCCCCCN(CCCCCCCC)CC(O)c1cc(OCC)nc2ccccc12 (stereo not given)	97.8% (active)
CC(O)CCc1nc2ccccc2[nH]1 (stereo not given)	-6.65%
CCCCCCCCCCCCCCCCSC(=NC)NC	99.1% (active)
O=C(O)CCC(O)=C1S(=O)(=O)OCCOS1(=O)=O	15.7%
CCCCCCCCCCCCCCCCN	98.8% (active)
COC1=C(Br)C(=O)N/C1=C(\OC)c1ccccc1	-1.65%

Test: NCI Yeast Anticancer Drug Screen. Data for the mlh1 rad18 strain (AID 175)
Conditions: S. cerevisiae mlh1 rad18 strain growth inhibition; at 5.0 µM (retest, dose inferred, filed as 0.5); stronger effect = higher value
Outline: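 Read-out is yeast growth inhibition, calculated against vehicle-only controls. The compound was applied to a strain engineered with DNA damage repair alterations.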

Structure (SMILES)	growth inhibition
O=[N+]([O-])c1ccc(-c2ccc(-c3csc(Nc4ccccc4)n3)o2)cc1	98% (active)
C1=C(C2=C[P+](c3ccccc3)(c3ccccc3)C=C(c3ccccc3)O2)OC(c2ccccc2)=C[P+]1(c1ccccc1)c1ccccc1	9%
Cc1ccc(C2C(O)=C(c3ccccc3)Sc3ccc(C)cc32)cc1 (stereo not given)	-8%
CCc1n[nH]c(CC)c1CCCCCCOc1ccc(OC)cc1Cl	-11%
C=C1CC[C@H]2C(C)=CC[C@@H]3[C@H](OC(=O)[C@H]3CN3CCN(c4ccc(C)c([N+](=O)[O-])c4)CC3)[C@@H]12	42%
C(CCCCCN1CCCCC1)CCCCN1CCCCC1	-1%
CN(Cc1cnc2nc(N)nc(N)c2n1)c1ccc(C(=O)NC(CCC(=O)O)C(=O)O)cc1C(F)(F)F (stereo not given)	0%
CC(C(=O)O)C(N)C(=O)O (stereo not given)	-2%
CCCCCCCCCCN(CCCCCCCCCC)C1CC(OC2CC(O)(C(O)CO)Cc3c(O)c4c(c(O)c32)C(=O)c2c(OC)cccc2C4=O)OC(C)C1O (stereo not given)	17%
COc1ccc(OCC(O)CN2CCN(c3cccc(Cl)c3)CC2)cc1 (stereo not given)	20%
O=C(O)c1ccccc1C(=O)c1ccc2c(c1)Cc1ccccc1-2	3%
Cc1cc(C2c3ccccc3-c3ccccc32)cc(C)c1O	7%
CC(C)(C)c1cc(Cl)c(O)c(Cc2cc(C(C)(C)C)cc(Cl)c2O)c1	52%
COc1cccc(/C=C/C(C)=O)c1OC	-4%
Cc1nc2c(cnn2C)cc1CCc1ccccc1	8%
O=C1C(C(O)(C(F)(F)Cl)C(F)(F)Cl)CCCC1C(O)(C(F)(F)Cl)C(F)(F)Cl (stereo not given)	96% (active)
C=CCNCCC1CCCCCC1	4%
CCCC(N)C(=O)NC(C(=O)O)C(C)C (stereo not given) (H-[Nva]-Val-OH; configuration not given here)	-2%
Cc1cc(N)c2cc(NC(=O)Nc3ccc4nc(C)cc(N)c4c3)ccc2n1	99% (active)
COc1ccc(N=Cc2ccccc2O)cc1	-7%

Structure (SMILES)	growth inhibition
Cc1cc(Br)c2ccccc2c1N	-3%
c1ccc(-c2cc(Nc3ccc4c(c3)OCO4)c3cc(C4CCCCC4)ccc3n2)cc1	7%
CCCCCCCCc1cc[n+](C2=C([O-])c3ccccc3C(=O)C2=O)cc1	100% (active)
CCCCCCCCCCCc1nnc(N)o1	7%
O=C1OC(OCC#CCOC2OC(=O)C(Cl)=C2Cl)C(Cl)=C1Cl (stereo not given)	46%
O=S(=O)(O)CC[S][Sn]([S]CCS(=O)(=O)O)([c]1ccccc1)[c]1ccccc1 (tested in a mixture with another compound)	94% (active)
CC(C)NC(=O)OCCS(=O)c1c(Cl)c(Cl)nn1C (stereo not given)	-7%
CN1N=C2c3ccccc3CC[C@H]2C1c1cccc(O)c1 (stereo not given in full)	-16%
O=C1CSC(=S)N1/N=C/c1ccc(Cl)c([N+](=O)[O-])c1	2%
O=C(O)CCCCCCCCC(=O)CCl	38%
O=C(NC1CCN(Cc2ccccc2)CC1)c1ccccc1I	73% (active)
Cc1ccc(Nc2nc3c(s2)C(=O)c2ccccc2C3=O)cc1	61%
O=C(/C=C/c1ccccc1)c1cc2c(cc1O)OCO2	-16%
O=[N+]([O-])c1ccc(Sc2ccc([N+](=O)[O-])o2)o1	98% (active)
CCCCCCCCN(CCCCCCCC)CC(O)c1cc(OCC)nc2ccccc12 (stereo not given)	9%
CC(O)CCc1nc2ccccc2[nH]1 (stereo not given)	0%
CCCCCCCCCCCCCCCCSC(=NC)NC	67%
O=C(O)CCC(O)=C1S(=O)(=O)OCCOS1(=O)=O	-17%
CCCCCCCCCCCCCCCCN	98% (active)
COC1=C(Br)C(=O)N/C1=C(\OC)c1ccccc1	2%
